“And” between values parts separate entries of the source, which are not always exact repeats. Identical values can stand only once. The source made the active and inactive calls. A call without a number means that no potency is given here. Calls come from the whole dose curve.
Each compound was assayed against Thyrotropin-releasing hormone receptor (Homo sapiens) (UniProt P34981) (assay: qHTS assay to identify small molecule agonists of the thyrotropin-releasing hormone receptor (TRHR) signaling pathway (AID 1346891)). Settings: TRHR-HEK293 calcium fluorescence, agonist mode; series mostly up to 57.6 µM.
Description: National Center for Advancing Translational Sciences [NCATS] NIH Chemical Genomics Center [NCGC] U.S. Environmental Protection Agency [EPA] National Institutes of Environmental Health Sciences [NIEHS] National Toxicology Program [NTP] Assay overview: Thyrotropin-releasing hormone (TRH) receptor (TRHR) is a G-protein-coupled receptor which binds the tripeptide thyrotropin releasing hormone. TRHR is found in the brain and, when bound by TRH, acts (through phospholipase C) to increase intracellular inositol trisphosphate. It plays a crucial role in the anterior pituitary where it controls the synthesis and secretion of thyroid stimulating hormone and prolactin. The TRHR-Hek293 assay is a cell-based assay, and it has the potential to screen G protein-coupled receptors. A compound/drug can either activate (agonist) or suppress (antagonist) GPCRs that can be monitored by levels of intracellular calcium. Using this assay, the Tox21 10K compound library was screened to identify potential TRHR agonists.
Assay Protocol Summary: The TRHR-Hek293 cells were dispensed at 1500cells/4uL/well in 1536-well black-clear bottom plates using a Multidrop dispenser. After the assay plates were incubated at a 37 C/5% CO2 incubator for 18 hours, 4 uL of Dye-Loading Solution was added to each well. The plates were incubated at 37 C for 2 hours. For agonist mode, 23 nL of compounds dissolved in DMSO, positive controls or DMSO only was transferred to the assay plate by a pin tool. The fluorescence intensity in the plates was measured using FDSS 7000EX kinetic plate reader for 3 min at 1 sec intervals. Each test compound was measured at 15 concentrations and in triplicates.
Potency is the fitted concentration of half-maximal effect.

Thyrotropin-releasing hormone receptor (Homo sapiens), sequence (P34981 whole entry, looked up): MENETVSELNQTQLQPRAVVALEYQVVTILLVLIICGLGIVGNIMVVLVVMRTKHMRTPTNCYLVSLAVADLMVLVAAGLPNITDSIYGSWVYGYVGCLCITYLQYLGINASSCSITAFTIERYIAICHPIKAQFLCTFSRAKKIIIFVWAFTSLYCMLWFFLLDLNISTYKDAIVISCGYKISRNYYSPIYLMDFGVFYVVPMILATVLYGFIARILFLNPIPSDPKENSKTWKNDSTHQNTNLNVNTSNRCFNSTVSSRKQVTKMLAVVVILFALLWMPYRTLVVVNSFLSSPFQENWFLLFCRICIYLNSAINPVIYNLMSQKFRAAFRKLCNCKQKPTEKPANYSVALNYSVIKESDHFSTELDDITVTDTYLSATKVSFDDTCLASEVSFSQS

SMILES | Potency
Cc1[nH]c(=O)c(C#N)cc1-c1ccncc1 | inactive
CC(=O)CC/C=C(\C)CCC=C(C)C | inactive
CN(C)CCC=C1c2ccccc2CCc2ccccc21 | inactive
COC(=O)Nc1nc2ccc(S(=O)c3ccccc3)cc2[nH]1 (stereo not given) | inactive
CC(=O)C1(C)CC2=C(CCCC2(C)C)CC1C (stereo not given) | inactive
O=C(COc1ccc(Cl)cc1)N1CCN(Cc2ccc3c(c2)OCO3)CC1 | inactive
NNc1ccc(C(=O)O)cc1 | inactive
O=C(/C=C/C=C/c1ccc2c(c1)OCO2)N1CCCCC1 | inactive
OCCO | inactive
Cn1cnc([N+](=O)[O-])c1Sc1ncnc2nc[nH]c12 | inactive
CCCCC(CC)COP(=O)(OCC(CC)CCCC)OCC(CC)CCCC (stereo not given) | inactive
C[Si](C)(C)O[Si](C)(C)C | inactive
Oc1ccc(O)cc1 | inactive
CCC(C)c1ccccc1O (stereo not given) | inactive
CC(C)CC(C)(O)C#CC(C)(O)CC(C)C (stereo not given) | inactive
Nc1ccccc1N | inactive
CCCCC(CC)COCC1CO1 (stereo not given) | inactive
CCCCCCCCCC(=O)OC | inactive
CN(C)c1nc(N(C)C)nc(N(C)C)n1 | inactive
c1ccc2c(c1)Oc1ccccc1S2 | inactive

SMILES | Potency
O=c1oc(=O)c2cc3c(=O)oc(=O)c3cc12 | inactive
O=C(OCc1ccccc1)c1ccccc1O | inactive
CC(=O)Oc1ccccc1C(=O)Nc1ncc([N+](=O)[O-])s1 | inactive
Cc1cccc([N+](=O)[O-])c1C | inactive
O=C1c2cccc(O)c2C(=O)c2c(O)cccc21 | inactive
c1cc(-c2ccncc2)ccn1 | inactive
CN(C)C(=N)N=C(N)N | inactive
Cc1ccc(C)c(O)c1C | inactive
C[C@]12CC[C@H]3[C@@H](CCC4=CC(=O)CC[C@@]43C)[C@@H]1CC[C@@H]2C(=O)CO | inactive
CC(=O)c1ccccn1 | inactive
Brc1cc(Oc2cc(Br)c(Br)c(Br)c2Br)c(Br)c(Br)c1Br | inactive
Cc1cc2nc3c(=O)[nH]c(=O)nc-3n(C[C@H](O)[C@H](O)[C@H](O)CO)c2cc1C | 10.9 µM (active) and 6.42 µM (active) and 6.57 µM (active)
O=C1OC2(c3cc(Br)c(O)c(Br)c3Oc3c2cc(Br)c(O)c3Br)c2c(Cl)c(Cl)c(Cl)c(Cl)c21 | 15.5 µM (active) and 23.6 µM (active)
CC(C)OC=O | inactive
CC(C)=CCCC(C)CCO (stereo not given) | inactive
O=C(c1ccccc1)c1ccccc1O | inactive
c1ccc2sc(SSN3CCOCC3)nc2c1 | inactive
Nc1ccc(Nc2ccccc2)cc1 | inactive
COC(=O)C1=C(C)NC(C)=C(C(=O)OCCN(C)Cc2ccccc2)C1c1cccc([N+](=O)[O-])c1 (stereo not given) | inactive
O=C(c1ccccc1)c1ccc(O)cc1O | inactive

Reference: PubChem BioAssay (Tox21)
